From PubChem BioAssay AID743395 (Broad Institute, 2014)
Screen size: about 1,200 compounds; about 480 (40%) were called active. How the calls were made is not given here. So high a share suggests a set chosen from earlier hits. The list is a sample of the results. Potency and affinity values are given separately.

assay: viability loss in human hepatoma cells – cell-based, CellTiter-Glo luminescence, cherry-pick, set 2, cytotoxicity control, dose response (AID 743395); conditions: HepG2 viability, CellTiter-Glo ATP luminescence, 72 h; series mostly up to 26 µM; activity change, negative = cytotoxicity: at the top concentration;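 further: 0% = neutral control wells and -100% = positive control wells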

Structure (SMILES) | activity change, negative = cytotoxicity
COCCNC(=O)C1CCCN(C(=O)c2cc(-c3cccs3)oc2C)CC1 (configuration not stated) | -5.14% (inactive)
O=C1NN(c2cccc(Br)c2)C(=O)/C1=C\c1ccc(O)cc1 | -6.99% (inactive)
CCN1C(=O)c2cccc3c(S(=O)(=O)N(C(C)=O)c4ccc(OC(C)=O)cc4)ccc1c23 | -11.3% (inactive)
Cc1ccc(N2C(=O)c3cccc4c([N+](=O)[O-])ccc(c34)C2=O)c2cccnc12 | 4.68% (inactive)
O=C1c2cccc3c([N+](=O)[O-])ccc(c23)C(=O)N1Cc1cccnc1 | -17% (inactive)
CCOc1ccc(NC(=O)c2ccc(NC(=O)CN3C(=O)C(=O)N(CC(C)C)C3=O)cc2)cc1 | 10.6% (inactive)
CC1C2CCC(C2)C1OC(=O)c1ccccc1C(=O)O (configuration not stated) | 9.03% (inactive)
CCCCn1nc(NC(=O)CC)c2cc3cc(OC)ccc3nc21 | 6.47% (inactive)
O=C1CCC(CCc2nc3ccccc3[nH]2)(c2ccccc2)C(=O)N1 (configuration not stated) | -18.2% (inactive)
N#C/C(=C\c1ccccn1)c1nc2ccccc2s1 | 6.64% (inactive)
O=C(C[C@@H]1C[C@H]2c3cc(NC(=O)CC4CC4)ccc3O[C@H]2[C@H](CO)O1)NCc1cccc(F)c1 | 21.2% (inactive)
COC(=O)C1(C)CCCC2(C)C3CCC(C(C)C)C(CO)C3C(CO)CC12 (configuration not stated) | 0.453% (inactive)
CCSc1nnc(N2C(=O)C(O)=C(C(=O)c3ccco3)C2c2cccc(OC)c2)s1 (configuration not stated) | -4.25% (inactive)
O=C(Nc1ccc(Cl)cn1)c1cccc2ccccc12 | -22.4% (inactive)
Cc1cccc(C)c1OCC(=O)OCC(=O)Nc1ccc(Cl)cn1 | -11.6% (inactive)
CC(=Nc1ccccc1O)c1sc2ccccc2c1O | -19.2% (inactive)
COc1ccc(N=C2C(=O)N3CCCc4cccc2c43)cc1 | 4.45% (inactive)
CCN(C(=O)CSc1nc2ccccc2c(=O)n1-c1ccccc1F)C1CCS(=O)(=O)C1 (configuration not stated) | 11.7% (inactive)
O=C(CN1C(=O)NC2(CCCCCCC2)C1=O)Nc1ccc(Br)cc1 | -19.5% (inactive)
Nc1ccccc1C(=O)N1O[C@@H]2C=C[C@H]1C2 | 8.44% (inactive)
CCOC(=O)c1sc(NC(=O)c2c(CC)noc2C)nc1C | 2.39% (inactive)
CCOC(=O)c1sc2nc(Cc3ccc(Cl)cc3)[nH]c(=S)c2c1C | 9.81% (inactive)
Cc1noc(C)c1C(=O)NCC1COc2ccccc2O1 (configuration not stated) | -0.188% (inactive)
CC1CCN(C(=O)c2ccc(S(=O)(=O)N3CCCC3)cc2)CC1 | -3.57% (inactive)
N#CC1c2ccccc2-c2ccccc2N1C(=O)c1ccccc1 (configuration not stated) | -5.27% (inactive)
Cc1ccc(NC(=O)CSC2=NN3CCCC(=O)N=C3S2)c(C)c1 | 0.014% (inactive)

Structure (SMILES) | activity change, negative = cytotoxicity
COc1ccc(Cl)cc1NC(=O)CN(C)CC(=O)Nc1cc(OC)c(OC)c(OC)c1 | -28.5% (inactive)
Fc1ccccc1/C=N/NC(=S)Nc1ccc(Cl)cc1Cl | -15.1% (inactive)
COc1cccc(NC(=O)CN2C(=O)NC3(CCCCCC3)C2=O)c1 | -8.11% (inactive)
CC(=O)Nc1ccc(NC(=O)COc2cccc3c2OC(C)(C)C3)cc1 | -0.938% (inactive)
CCOC1=C/C(=C/c2c(N)n3nc(S(=O)(=O)CC)sc3nc2=O)C=CC1=O | -8.59% (inactive)
COc1ccc(C=NNC(=O)CCCC(=O)NN=Cc2ccc(OC)c(O)c2)cc1O | -6.49% (inactive)
Fc1ccc(/C=N/NC(=S)Nc2ccc(Cl)cc2Cl)cc1 | -9.99% (inactive)
Cc1cccc(NC(=O)c2ccccc2NC(=O)C2CCCCC2)c1C | -14.9% (inactive)
COc1ccc(/C=N/NC(=O)c2c(C)nc3ccc(Br)cn23)cc1OC | -12.8% (inactive)
COc1cc(/C=C/C(=O)c2ccc3c(c2)OCO3)cc(Cl)c1O | -21.8% (inactive)
Cc1cc(NC(=O)CN2C(=O)NC3(CCCCCC3)C2=O)ccc1Br | -16.8% (inactive)
Cc1cnc(NC(=O)CCc2ccccc2)s1 | -13.8% (inactive)
CCn1c(SC(C)C(=O)NCC2CCCO2)nc2ccccc21 (configuration not stated) | -11% (inactive)
COc1cc(C(=O)NCC2CCCO2)ccc1OCc1ccc(Cl)cc1 (configuration not stated) | -13.4% (inactive)
CCC1=Nc2cc(C(=O)NCc3cccnc3)ccc2Sc2ccc(C)cc21 | -33.6% (inactive)
COc1ccccc1OCC(O)CN1C(=O)NC(C)(C)C1=O (configuration not stated) | 7.53% (inactive)
C/C=C/c1ccc([C@H]2[C@@H](CNC(=O)CC)N(C(=O)COC)[C@H]2CO)cc1 | 7.05% (inactive)
CCN(C(=O)COC(=O)/C=C/c1c(C)nn(-c2ccccc2)c1C)c1c(N)n(Cc2ccccc2)c(=O)[nH]c1=O | 7.63% (inactive)
CN(Cc1ccco1)c1ncnc2ccc(-c3ccc4c(ccn4C)c3)cc12 | -34.1% (inactive)
COc1ccccc1C(=O)Nc1ccc2c(c1)nc(CCNC(=O)c1ccco1)n2C | -32.2% (inactive)
CC1(C)Cc2c(c(-c3ccco3)nc3sc4c(NCCN5CCOCC5)ncnc4c23)CO1 | -8.98% (inactive)
O=C(c1cccc(S(=O)(=O)N2CCOCC2)c1)N1CCCC(C(F)(F)F)C1 (configuration not stated) | 0.18% (inactive)
CN(CCOc1ccc(Cl)cc1)C(=O)c1cccc(S(=O)(=O)N2CCN(c3ccccc3)CC2)c1 | -24.9% (inactive)
CCN(CC)S(=O)(=O)c1ccc(NC(=O)C2CC(=O)N(c3ccc4c(c3)OCCO4)C2)cc1 (configuration not stated) | -18.8% (inactive)
Cn1cc(C(=O)OCC2CCN(CCNS(C)(=O)=O)CC2)c2ccccc21 | -10.9% (inactive)
Cc1cc(C(=O)N/N=C/c2ccc3c(c2)OCO3)c2ccccc2n1 | -21.4% (inactive)
